Laboratory results taken from PubChem BioAssay AID624483 (NMMLSC, 2012).
The campaign covered roughly 360,000 compounds. About 11,000 (3.1%) were called active. Another 2% or so got no clear call; they are omitted. The list comes from a sample in which actives are over-represented; it also holds similar structures and randomly drawn compounds. Unmarked numbers belong to inactive results. No stated cut-off is given here; in the data, active means fluorescence intensity above about 16000; inconclusive means no clear call, values can overlap the other calls; inactive means below that.

Assay: compound fluorescence in toxin protease inhibitor counterscreen, primary screen, artefact control for toxin protease inhibitor project, biochemical, multiplex microsphere, HTS (AID 624483)
Conditions: compound autofluorescence counterscreen, microsphere flow cytometry; hits give high values

Compound	fluorescence intensity
CCCc1[nH]nc2c1C(c1ccc(OC(=O)c3ccco3)cc1)C(C#N)=C(N)O2 (stereo unspecified)	17200 (active)
CC1(C(=O)NS(=O)(=O)c2ccc(C#N)cc2)CCN1C(=O)CC1CCCC1 (stereo unspecified)	3000
C=CCc1cccc2cc(C(=O)Nc3ccc(NC(C)=O)cc3)c(=O)oc12	4060
CCc1nc2c(OCCOc3ccc(F)cc3)cccn2c1N(C)C(=O)c1ccccc1F	3010
CSc1cccc(NC(=S)N(C(C)C)C(C)c2ccccn2)c1 (stereo unspecified)	3430
CCCNC(=O)C1(C)CCN(Cc2csc(-c3ccc(Cl)cc3)n2)C1 (stereo unspecified)	3720
CCOC(=O)C1=CCC(c2ccc(F)cc2)N(S(=O)(=O)c2ccc(C)cc2)C1 (stereo unspecified)	6000
Cc1cccc(-c2cnc(C(O)c3ccc4ccccc4c3)[nH]2)c1 (stereo unspecified)	3610
COC(=O)c1ccc(C(=O)Nc2cc(Cl)ccc2Cl)cc1NC(=O)c1ccccc1C	23700 (active)
COc1ccc(C2OCC3(CO2)SC(=O)NC3=O)cc1OC (stereo unspecified)	2510
O=C(NCc1nnnn1-c1ccc(Cl)cc1)c1ccc([N+](=O)[O-])o1	3830
CC(NCCc1ccc(S(N)(=O)=O)cc1)C(=O)NCc1ccccc1 (stereo unspecified)	3370
Cc1cccc(C)c1-n1nnnc1C1(C)CCC(=O)N1CCOc1ccccc1 (stereo unspecified)	6150
Cc1cc(C)nc(NC(=O)Nc2ccccc2C(F)(F)F)n1	21400 (active)
COc1ccc(CCNC(=O)c2c(C)nn(-c3ccccc3)c2Cl)cc1	5520
Fc1cnc(N2CCOCC2)nc1NCc1ccccc1	19200 (active)
CCN1C(=O)[C@@H]2[C@@H]3CN(S(=O)(=O)c4ccccc4C)[C@@H](c4ccc(Cl)cc4)[C@@H]3C(=O)C[C@@H]2C1=O	5460
Clc1ccc2c(c1)C1=C(C(c3ccncc3)O2)C(c2ccc(Br)cc2)n2ncnc2N1 (stereo unspecified)	16600 (active)
CCN(C(=O)CN1CCN(Cc2ccccc2)CC1)c1c(N)n(Cc2ccccc2)c(=O)[nH]c1=O	3390
CSc1ncccc1C(=O)Nc1cccc(S(=O)(=O)N2CCOCC2)c1	4320
CCOc1ccc2nc(Cl)c(C3CC(c4ccccc4)=NN3C(=O)c3cccs3)cc2c1 (stereo unspecified)	2410
CC(C)(C)NC(=O)CN(Cc1cccs1)C(=O)CNS(=O)(=O)c1ccccc1	22000 (active)
Cn1c2ccccc2n2c(=O)c(=O)n(CC(=O)c3ccc(F)cc3)nc12	8720
CCn1c2ccccc2c2cc(NC(=O)COC(=O)c3cc(S(=O)(=O)N4CCCCC4)ccc3Cl)ccc21	1830

Compound	fluorescence intensity
CN(C)CCCOc1ccc(-c2ccc3nccn3c2)cn1	3380
O=C(NCc1cccnc1)c1cccnc1Sc1ccc(Cl)cc1	16900 (active)
CCCCC(O)C1=C[N+](=O)CC=C1 (stereo unspecified)	4270
CC1(C)CC(CCC(=O)Nc2ccccc2Cl)C(=O)O1 (stereo unspecified)	23100 (active)
COc1ccc(-n2ncc3c(N4CCCc5ccccc54)ncnc32)cc1	11300
O=C(C1CC(=O)N(C2CCCC2)C1)N1CCN(c2cccc(C(F)(F)F)c2)CC1 (stereo unspecified)	5860
CC1(C(=O)NS(=O)(=O)c2cccc(F)c2)CCN1C(=O)Cc1cc(F)ccc1F (stereo unspecified)	3880
CN(C(=O)Cn1nnc(-c2ccc(F)cc2)n1)C1CCS(=O)(=O)C1 (stereo unspecified)	6480
COC(=O)c1ccc2c(=O)n(CCN3CCOCC3)c(SCC(=O)Nc3cccc(OC)c3)nc2c1	5360
Cc1cccc(CN2CCN(C3CN(Cc4cn(Cc5cc(C)cc(C)c5)nn4)S(=O)(=O)C3)CC2)c1 (stereo unspecified)	4640
Cc1c(Cl)cccc1NC(=S)NCC(O)c1ccccc1 (stereo unspecified)	2920
CN(C)S(=O)(=O)c1ccc(C(=O)NCCN=C2NS(=O)(=O)c3ccccc32)cc1	3720
O=[N+]([O-])c1ccc(C=Nc2ccc(Cl)cc2Cl)s1	22300 (active)
CCOC(=O)CSc1nnc(CNC(=O)c2cccs2)n1-c1cc(OC)ccc1OC	9680
CC1Cc2ccccc2N1C(=O)CSc1nc2ccccc2o1 (stereo unspecified)	16300 (active)
CC(C)Cn1cnc2c1c(=O)n(CC(O)c1ccccc1)c(=O)n2CC(C)C (stereo unspecified)	16100 (active)
CC(C)CNS(=O)(=O)c1ccc(CCC(=O)NCc2ccc(Cl)cc2)cc1	3570
Cc1ccc(-c2c[n+](CC(=O)Nc3ccccc3)c3n2CCC3)cc1	3860
COc1ccc(S(=O)(=O)N(C)CC(=O)Nc2ccc3c(c2)OCCO3)cc1OC	3400
Cc1ccccc1OCc1nnc(SCC(=O)N2c3ccccc3Sc3ccc(Cl)cc32)o1	20200 (active)
CCN(CC)c1ccc(NC(=O)CN2C(=O)NC3(CCc4ccccc43)C2=O)cc1 (stereo unspecified)	8580
CCc1ccc(OC2(C)CCN(CCOc3ccc(C)cc3)C2)cc1 (stereo unspecified)	3880
O=C(NC(=O)N1CCOCC1)c1ccccc1	9020
O=C(NCC(=O)N1CCC2(CC1)NCCc1[nH]cnc12)c1ccc(Br)cc1	4440

Compound	fluorescence intensity
CCCC/C=C/c1cccc2nncn12	3130
CCOc1ccc(NC(=O)CN(C)C(=O)Cc2sc(C)nc2-c2ccc(F)cc2)cc1OCC	8360
Cc1ccc(CC2(C)C(=O)Nc3ccc(OC(F)(F)F)cc32)cc1 (stereo unspecified)	3690
Cn1cc(CCC(=O)NC2CC2)c2ccccc21	3960
CCOC(=O)c1nnn(-c2nonc2OC)c1-c1ccccc1	20500 (active)
O=[N+]([O-])c1ccc(C2C3C(c4ccccc4)=NC4(CCCCC4)N32)cc1 (stereo unspecified)	7680
CCNC(=O)C1(C)CCN(Cc2ccc(C(=O)OCC)o2)C1 (stereo unspecified)	4060
Cc1cc2nc(-c3ccc(F)cc3)c(Cc3ccsc3)n2c(C)c1Br	4760
COc1cccc(NC(=O)C2(C)CCN2Cc2ccccc2Cl)c1 (stereo unspecified)	3880
Cc1oc(-c2ccccc2F)nc1CS(=O)(=O)CC(=O)NCCCN(C)C1CCCCC1	17000 (active)
CCOC(=O)[C@]12CCC=C1N(Cc1cccc3ccccc13)C(=O)[C@H](CC(=O)NCc1cccc(C(F)(F)F)c1)C2	4120
O=c1cc(CN2CCCCCCC2)c2c(ccc3ccccc32)o1	5650
O=C(COc1ccccc1F)Nc1nc(-c2ccccn2)cs1	3790
CSc1ccc(CNC(=O)C2(C)CCCN2C)cc1 (stereo unspecified)	3920
Cc1ccc2nc(-c3ccc(NC(=O)c4cccnc4)cc3)oc2c1	4480
Cc1cc(C)cc(OCc2nnc(SCC(=O)OC3CCCCC3)o2)c1	19000 (active)
CC1CC(C)CN(CC(=O)Nc2ccc(S(N)(=O)=O)cc2)C1 (stereo unspecified)	4900
CCOC(=O)C1=C(CN2CCc3ccccc32)NC(=O)NC1c1cc(C)ccc1C (stereo unspecified)	23800 (active)
CN(CC(=O)Nc1c(Cl)cccc1Cl)C(=O)CNC(=O)C1CCCCC1	4800
CCOC(=O)C1=C(c2ccccc2)NC(=O)NC1c1cc(OCC)c(O)c([N+](=O)[O-])c1 (stereo unspecified)	3560
O=C(CN1CCN(C/C=C/c2ccccc2)CC1)Nc1ccc(F)cc1F	4560
O=C(Nc1cccc(Cc2ccccc2)c1)Nc1ccc2nc([C@@H]3O[C@H](CO)[C@@H](O)[C@H](O)[C@H]3O)[nH]c2c1	5830
CNc1nnc(-c2ccco2)s1	4180
CC12CCC(C(=O)N(CCC#N)CCC#N)(CC1=O)C2(C)C (stereo unspecified)	20400 (active)

Compound	fluorescence intensity
CCc1nc2ccc(C(=O)N(C)CCN(C)C)cn2c1N(CC)CCOC	3650
CC(=O)c1cc(NC(=O)c2ccccc2)c(=O)oc1/C=C/N(C)C	24500 (active)
CCOCCC(=O)Nc1ccc2c(c1)c(=O)n(C)n2-c1ccc2ccccc2c1	4100
CCC1(C)Cc2c(sc3nnn(CC(=O)Nc4ccc(Cl)cc4)c(=O)c23)CO1 (stereo unspecified)	22700 (active)
CC1CCN(S(=O)(=O)c2ccc(S(=O)(=O)NCc3ccco3)cc2)CC1	6420
O=C(NCCCNc1ccc([N+](=O)[O-])cc1Cl)c1ccccc1F	4790
CCOc1ccc(S(=O)(=O)Nc2nccs2)cc1	4450
CCS(=O)(=O)Nc1ccc(C2=NN(C(C)=O)C(c3cccs3)C2)cc1 (stereo unspecified)	2400
O=C(NNS(=O)(=O)c1ccc(Cl)cc1)C1CCN(Cc2ccccc2)CC1	9590
CCc1nc2ccc(C(=O)NCCNC(C)=O)cn2c1N(CC)Cc1cccc(Br)c1	3860
O=C(c1ccc(Cl)c([N+](=O)[O-])c1)N1CCN(c2ccccc2)CC1	4410
CC(=O)C1=C(O)C(=O)N(c2ccc(S(N)(=O)=O)cc2)C1c1ccccc1F (stereo unspecified)	2660
NC(c1ccccc1)c1csc(NC(=O)Nc2cccc(C(F)(F)F)c2)n1 (stereo unspecified)	3690
CC(C)(C)C(=O)c1c(N)[nH]c(C(=O)c2ccccc2)c1-c1ccc(F)cc1	4830
COc1ccc(OC)c(NC(=O)Cc2cccs2)c1	3820
Cc1cccc(OCC(O)Cn2c(N3CCCCC3)nc3c2c(=O)[nH]c(=O)n3C)c1 (stereo unspecified)	4090
CC1(C(=O)NS(=O)(=O)c2cccc(OC(F)F)c2)CCN1C(=O)C1CC1 (stereo unspecified)	3660
CCC(C)(C)NC(=O)CN(Cc1cccs1)C(=O)CNS(=O)(=O)c1ccc(F)cc1	4360
Cc1nc2ccc(S(=O)(=O)NCC(=O)NCCN3CCCCC3C)cc2s1 (stereo unspecified)	3450
Cc1cc(/C=C2/NC(=O)NC2=O)c(C)n1-c1cccnc1	8090
COc1ccc(C(c2nnnn2C2CCCCC2)N2CCN(c3ccccc3F)CC2)cc1 (stereo unspecified)	2590
Cc1ccc(C(O)c2ncc(-c3ccccc3F)[nH]2)cc1F (stereo unspecified)	3620
Cc1cc2oc3ccc(NCCC4CCCN4C)cc3c(=O)c2cc1C (stereo unspecified)	5120
Cn1c(=O)c2cc(NC(=O)NCCc3cccs3)ccc2n1Cc1cccc(C(F)(F)F)c1	3800
